Data taken from PubChem BioAssay AID504682 (Southern Research Specialized Biocontainment Screening …, 2011).
Measured potencies and affinities stand elsewhere. The source made the active and inactive calls. The rule behind the calls is not given here.

Experiment: cytotoxicity control, cell-based, set 2 (AID 504682)
Conditions: HepG2 cytotoxicity; series mostly up to 50 µM
In the case of `O=C(CSc1ncccn1)NC1CCCCC1`, the outcome is reported as “inactive”.
With `CCn1c2ccccc2c2cc(NC(=O)CSc3nc(C)cc(=O)[nH]3)ccc21` the outcome was “inactive”.
With `O=C(CSc1ccccn1)NC1CCCCC1` the outcome was “inactive”.
With `Cc1cc(=O)[nH]c(=S)[nH]1` the outcome was “inactive”.
In the case of `O=C(/C=C/c1ccccc1)N1CCN(CCN2C(=O)c3cccc4cccc(c34)C2=O)CC1`, the outcome is reported as “inactive”.
For `COC(=O)C(C)Oc1ccc(Cc2ncc(C(F)(F)F)cc2Cl)cc1` (centres undefined), the outcome was “inactive”.
In the case of `O=C1C(Br)=Cc2cccc3cccc1c23`, the outcome is reported as “inactive”.
With `COC(=O)C1CC(=O)N(c2ccc(OCc3ccccc3Cl)cc2)C1` (centres undefined) the outcome was “inactive”.
In the case of `CCOC(=O)CNC(=O)[C@H](Cc1ccccc1)NC(=O)OCc1ccccc1`, the outcome is reported as “inactive”.
For `CCOC(=O)C(C)Sc1ncnc2c1nnn2-c1ccc(F)cc1` (centres undefined), the outcome was “inactive”.
For `Cc1ccc(NC(=O)C2C3/C=C\CCCCC32)cc1C` (centres undefined), the outcome was “inactive”.
For `CCOC1OC(=O)C(Cl)=C1Nc1ccccc1C` (centres undefined), the outcome was “inactive”.
For `COC(=O)CCc1nc2c(C#N)c(-c3ccc(Cl)cc3)ccn2n1`, the outcome was “inactive”.
With `Cc1[nH]c(=S)[nH]c(=O)c1C` the outcome was “inactive”.
With `CCc1ccc(/C=C2/C(=O)N(C)C(=S)N2CC(=O)OC)s1` the outcome was “inactive”.
For `O=C(CSc1nccc(=O)[nH]1)Nc1ccc(N2CCOCC2)cc1`, the outcome was “inactive”.
With `CCOC(=O)COn1c2c(c3c4no[n+]([O-])c4ccc31)CCCC2` the outcome was “inactive”.
For `CCOC(=O)COc1ccc(/C=C2\NC(=S)N(CC)C2=O)cc1`, the outcome was “inactive”.
With `O=C(CSc1nc(O)cc(=O)[nH]1)Nc1ccccc1` the outcome was “inactive”.
In the case of `O=C(CSc1nccc(=O)[nH]1)Nc1ccc(Oc2ccccc2)cc1`, the outcome is reported as “inactive”.
With `COC(=O)C(C)Oc1ccc(-c2nccc(-c3ccccn3)n2)cc1` (centres undefined) the outcome was “inactive”.
In the case of `O=C(CSc1nc2ccccc2c(=O)[nH]1)NC1CCCCC1`, the outcome is reported as “inactive”.
For `CC[N+](C)(CC)CCCCOc1ccc2c(c1)C(=O)c1cc(OCCCC[N+](C)(CC)CC)ccc1-2`, the outcome was “inactive”.
With `CCSc1nc2ccccc2c(=O)[nH]1` the outcome was “inactive”.
With `O=c1[nH]c(=S)[nH]c2ccccc12` the outcome was “inactive”.
In the case of `Cc1nc(SCC(=O)N(C)c2ccccc2)[nH]c(=O)c1C`, the outcome is reported as “inactive”.
For `Cc1nc(SCC(=O)NC2CCCCC2)[nH]c(=O)c1C`, the outcome was “inactive”.
With `COC(=O)c1ccc(CNc2c(N3CCCC3)c(=O)c2=O)cc1` the outcome was “inactive”.
In the case of `COc1cc(NC(=O)C/C(C)=N/NC(=O)c2ccccn2)c(OC)cc1Cl`, the outcome is reported as “inactive”.
For `CCOC(=O)CSc1nc(C)c(C)c(=O)[nH]1`, the outcome was “inactive”.
For `Cc1nc(SCc2ccccc2Cl)[nH]c(=O)c1C`, the outcome was “inactive”.
In the case of `Cc1nc(SCC(N)=O)[nH]c(=O)c1C`, the outcome is reported as “inactive”.
For `Cc1cc(=O)[nH]c(SCC(=O)Nc2ccccc2)n1`, the outcome was “inactive”.
With `CCSc1nc(C)c(C)c(=O)[nH]1` the outcome was “inactive”.
In the case of `CC(=NCc1ccc2c(c1)OCO2)C1=C(O)c2ccccc2C1=O`, the outcome is reported as “inactive”.
For `CN(C(=O)CSc1nc2ccccc2c(=O)[nH]1)C1CCCCC1`, the outcome was “inactive”.
With `Cc1c[nH]c(=S)[nH]c1=O` the outcome was “inactive”.
For `Cc1ccc(NC(=O)COC(=O)CCc2c[nH]c3ccccc23)cc1[N+](=O)[O-]`, the outcome was “inactive”.
With `O=C(CSc1nc2ccccc2c(=O)[nH]1)NCc1ccc(Cl)cc1` the outcome was “inactive”.
